The full data set covers some 8,800 targets. This sample favours those with a hit. About 0.5% of all pairs of compound and target were hits.
Columns and labels:
Test in all cases: log2 fold change, soluble protein after heating vs DMSO (PISA); higher = thermal stabilisation; K562 lysate, 10 uM; active = over 0.2 and 3.5 SD of the protein, either way, in both replicates (recomputed)
[1] = compound: CS(=O)(=O)CCNCc1ccc(-c2ccc3ncnc(Nc4ccc(OCc5cccc(F)c5)c(Cl)c4)c3c2)o1 [lapatinib]
How it was run: (§1)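 Values give the log-two fold change in thermal stability against solvent controls, from duplicates. Crude K562 extract at 1 mg/mL protein, made by dounce homogenisation in PBS pH 7.4 with 1 mM MgCl2, was treated with 10 μM compound for 30 min. After 3 min heating across 48°C-58°C, aliquots were pooled, adjusted to 0.5% NP-40 at 4°C and centrifuged at 21,000xg for 90 min. The supernatant was measured by TMTpro 16plex LC-MS/MS with channel sums equalised.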

[2] = compound: CS(=O)(=O)N1CCN(Cc2cc3nc(-c4cccc5[nH]ncc45)nc(N4CCOCC4)c3s2)CC1 [pictilisib]
How it was run: as §1

[3] = compound: C[C@@H](Oc1cc(-c2cnn(C3CCNCC3)c2)cnc1N)c1c(Cl)ccc(F)c1Cl [crizotinib]
How it was run: as §1

[4] = compound: C[C@H](C1=CC=C(C=C1)C(=O)NC2=C3C=CNC3=NC=C2)N
How it was run: as §1

[5] = compound: C[C@H](Nc1ncnc2nc[nH]c12)c1cc2cccc(Cl)c2c(=O)n1-c1ccccc1 [duvelisib]
How it was run: as §1

[6] = compound: Cc1cc(Nc2cc(CN3CCOCC3)c3nc(C)c(Cc4ccc(Cl)cc4F)n3n2)n[nH]1 [gandotinib]
How it was run: as §1

[7] = compound: Cc1cc(Nc2cc(N3CCN(C)CC3)nc(Sc3ccc(NC(=O)C4CC4)cc3)n2)n[nH]1 [tozasertib]
How it was run: as §1

[8] = compound: Cc1ccc(-n2nc(C(C)(C)C)cc2NC(=O)Nc2ccc(OCCN3CCOCC3)c3ccccc23)cc1 [doramapimod]
How it was run: as §1

[9] = compound: Cc1ccc(NC(=O)c2ccc(CN3CC[C@H](N(C)C)C3)c(C(F)(F)F)c2)cc1Nc1nccc(-c2cncnc2)n1 [bafetinib]
How it was run: as §1

[10] = compound: Cc1cccc(CC(=O)N2CCc3c2ccc(-c2cn(C)c4ncnc(N)c24)c3F)n1
How it was run: as §1

[11] = compound: Cc1cn(-c2cc(NC(=O)c3ccc(C)c(Nc4nccc(-c5cccnc5)n4)c3)cc(C(F)(F)F)c2)cn1 [nilotinib]
How it was run: as §1

[12] = compound: Cc1nc(Nc2n[nH]c3c2CN(C(=O)N[C@H](CN(C)C)c2ccccc2)C3(C)C)c2sccc2n1
How it was run: as §1

[13] = compound: Cc1nc(Nc2ncc(C(=O)Nc3c(C)cccc3Cl)s2)cc(N2CCN(CCO)CC2)n1 [dasatinib]
How it was run: as §1

[14] = compound: Cc1ncc(-c2ccnc(Nc3ccc(S(C)(=O)=O)cc3)n2)n1C(C)C
How it was run: as §1

[15] = compound: Cn1cc(-c2ccc3c(c2)CCN3C(=O)Cc2cccc(C(F)(F)F)c2)c2c(N)ncnc21
How it was run: as §1

[16] = compound: Cn1cc(CNCC2CCN(c3ncc(C(=O)NO)cn3)CC2)c2ccccc21 [quisinostat]
How it was run: as §1

[17] = compound: Cn1cncc1[C@@](N)(c1ccc(Cl)cc1)c1ccc2c(c1)c(-c1cccc(Cl)c1)cc(=O)n2C [tipifarnib]
How it was run: as §1

[18] = compound: NC(=O)Nc1cc(-c2cccc(F)c2)sc1C(=O)N[C@H]1CCCNC1
How it was run: as §1

[19] = compound: NC(=O)c1cnc(N[C@@H]2CCCC[C@@H]2N)nc1Nc1cccc(-n2nccn2)c1
How it was run: as §1

[20] = compound: NC1(c2ccc(-c3nc4ccn5c(=O)[nH]nc5c4cc3-c3ccccc3)cc2)CCC1
How it was run: as §1

Measured: log2 fold change

PCBP2 isoform 3 (UniProt Q15366)
Chain of UniProt Q15366 (Q15366 whole entry, looked up): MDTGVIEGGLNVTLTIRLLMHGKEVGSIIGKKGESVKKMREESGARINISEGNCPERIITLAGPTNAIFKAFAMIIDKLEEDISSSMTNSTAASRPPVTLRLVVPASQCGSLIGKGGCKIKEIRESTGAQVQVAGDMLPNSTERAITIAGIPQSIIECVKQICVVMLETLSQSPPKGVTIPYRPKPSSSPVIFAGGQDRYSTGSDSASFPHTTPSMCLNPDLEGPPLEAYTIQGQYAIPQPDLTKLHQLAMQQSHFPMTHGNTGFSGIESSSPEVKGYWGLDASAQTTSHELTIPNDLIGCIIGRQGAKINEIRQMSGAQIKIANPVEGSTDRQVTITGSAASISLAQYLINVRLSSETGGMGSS
inactive: [1] -0.013 | [2] -0.008 | [3] 0.079 | [4] -0.005 | [5] -0.015 | [6] -0.023 | [7] 0.014 | [8] 0.012 | [9] 0.002 | [10] -0.042 | [11] 0.019 | [12] -0.012 | [13] -0.019 | [14] 0.015 | [15] 0.039 | [16] 0.044 | [17] 0.005 | [18] 0 | [19] 0.005 | [20] 0.072

PRKCSH (UniProt P14314)
Chain of UniProt P14314 (P14314 whole entry, looked up): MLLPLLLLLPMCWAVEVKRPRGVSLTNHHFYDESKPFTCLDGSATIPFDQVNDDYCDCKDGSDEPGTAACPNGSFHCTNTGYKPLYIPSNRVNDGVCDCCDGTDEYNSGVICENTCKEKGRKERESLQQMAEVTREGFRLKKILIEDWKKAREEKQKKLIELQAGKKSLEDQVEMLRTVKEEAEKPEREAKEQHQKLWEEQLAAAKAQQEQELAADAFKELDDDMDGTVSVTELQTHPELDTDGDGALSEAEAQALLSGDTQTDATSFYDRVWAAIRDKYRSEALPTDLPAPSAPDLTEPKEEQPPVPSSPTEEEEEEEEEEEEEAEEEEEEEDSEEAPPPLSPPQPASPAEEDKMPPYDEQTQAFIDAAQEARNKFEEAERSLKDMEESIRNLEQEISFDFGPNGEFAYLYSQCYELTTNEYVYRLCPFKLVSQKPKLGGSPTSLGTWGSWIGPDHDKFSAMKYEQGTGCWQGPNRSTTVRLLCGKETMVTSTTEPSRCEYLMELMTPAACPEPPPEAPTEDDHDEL
inactive: [1] -0.004 | [2] -0.004 | [3] 0.062 | [4] 0.046 | [5] 0.022 | [6] -0.023 | [7] 0.02 | [8] -0.042 | [9] 0.05 | [10] -0.088 | [11] 0.01 | [12] 0.016 | [13] 0.037 | [14] 0.041 | [15] -0.003 | [16] 0.088 | [17] 0.008 | [18] -0.006 | [19] -0.004 | [20] 0.036

PREP (UniProt P48147)
Chain of UniProt P48147 (P48147 whole entry, looked up): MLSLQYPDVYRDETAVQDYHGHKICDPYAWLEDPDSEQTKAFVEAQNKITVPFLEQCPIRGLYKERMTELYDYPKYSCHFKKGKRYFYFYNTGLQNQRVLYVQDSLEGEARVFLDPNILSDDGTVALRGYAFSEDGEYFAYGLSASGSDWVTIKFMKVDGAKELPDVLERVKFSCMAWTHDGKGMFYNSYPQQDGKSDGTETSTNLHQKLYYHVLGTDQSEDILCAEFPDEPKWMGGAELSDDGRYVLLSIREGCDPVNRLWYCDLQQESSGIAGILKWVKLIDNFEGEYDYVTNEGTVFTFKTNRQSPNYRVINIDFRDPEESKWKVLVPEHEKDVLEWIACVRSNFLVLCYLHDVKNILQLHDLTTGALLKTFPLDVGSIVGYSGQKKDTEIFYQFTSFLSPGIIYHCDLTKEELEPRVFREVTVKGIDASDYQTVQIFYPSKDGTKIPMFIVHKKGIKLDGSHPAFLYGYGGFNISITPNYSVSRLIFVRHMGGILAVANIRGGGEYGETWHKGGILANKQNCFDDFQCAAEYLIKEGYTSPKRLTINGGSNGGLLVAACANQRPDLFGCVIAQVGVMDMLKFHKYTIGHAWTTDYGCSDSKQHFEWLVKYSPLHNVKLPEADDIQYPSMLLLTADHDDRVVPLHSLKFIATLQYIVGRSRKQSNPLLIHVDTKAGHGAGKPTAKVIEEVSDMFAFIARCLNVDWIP
inactive: [1] -0.024 | [2] -0.013 | [3] -0.016 | [4] 0.009 | [5] 0.043 | [6] -0.042 | [7] -0.012 | [8] -0.001 | [9] -0.004 | [10] -0.01 | [11] 0 | [12] -0.014 | [13] -0.026 | [14] -0.002 | [15] 0.007 | [16] 0.008 | [17] 0.023 | [18] 0.011 | [19] 0.006 | [20] -0.005

PDPK1 (UniProt O15530)
Chain of UniProt O15530 (O15530 whole entry, looked up): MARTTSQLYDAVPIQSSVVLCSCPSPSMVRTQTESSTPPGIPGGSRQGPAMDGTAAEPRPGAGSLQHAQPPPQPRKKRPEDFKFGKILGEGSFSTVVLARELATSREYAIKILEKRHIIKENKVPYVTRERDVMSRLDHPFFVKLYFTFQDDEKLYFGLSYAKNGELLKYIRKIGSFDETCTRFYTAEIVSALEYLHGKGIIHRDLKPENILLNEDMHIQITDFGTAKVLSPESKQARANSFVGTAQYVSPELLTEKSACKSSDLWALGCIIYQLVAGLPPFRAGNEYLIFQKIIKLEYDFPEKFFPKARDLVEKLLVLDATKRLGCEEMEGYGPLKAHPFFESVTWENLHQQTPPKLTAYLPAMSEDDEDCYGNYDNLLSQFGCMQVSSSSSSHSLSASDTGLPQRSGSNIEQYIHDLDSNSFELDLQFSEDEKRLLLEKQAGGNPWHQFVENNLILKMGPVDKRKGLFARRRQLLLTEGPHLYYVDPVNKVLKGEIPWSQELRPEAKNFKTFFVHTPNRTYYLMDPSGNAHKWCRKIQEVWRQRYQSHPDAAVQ
active: [18] 0.619
inactive: [1] -0.04 | [2] -0.051 | [3] 0.03 | [4] 0.262 | [5] -0.039 | [6] 0.092 | [7] -0.029 | [8] -0.012 | [9] -0.021 | [10] -0.211 | [11] -0.093 | [12] 0.314 | [13] -0.014 | [14] -0.093 | [15] 0 | [16] -0.094 | [17] -0.011 | [19] 0.019 | [20] -0.059

PIK3R1 (UniProt P27986)
Chain of UniProt P27986 (P27986 whole entry, looked up): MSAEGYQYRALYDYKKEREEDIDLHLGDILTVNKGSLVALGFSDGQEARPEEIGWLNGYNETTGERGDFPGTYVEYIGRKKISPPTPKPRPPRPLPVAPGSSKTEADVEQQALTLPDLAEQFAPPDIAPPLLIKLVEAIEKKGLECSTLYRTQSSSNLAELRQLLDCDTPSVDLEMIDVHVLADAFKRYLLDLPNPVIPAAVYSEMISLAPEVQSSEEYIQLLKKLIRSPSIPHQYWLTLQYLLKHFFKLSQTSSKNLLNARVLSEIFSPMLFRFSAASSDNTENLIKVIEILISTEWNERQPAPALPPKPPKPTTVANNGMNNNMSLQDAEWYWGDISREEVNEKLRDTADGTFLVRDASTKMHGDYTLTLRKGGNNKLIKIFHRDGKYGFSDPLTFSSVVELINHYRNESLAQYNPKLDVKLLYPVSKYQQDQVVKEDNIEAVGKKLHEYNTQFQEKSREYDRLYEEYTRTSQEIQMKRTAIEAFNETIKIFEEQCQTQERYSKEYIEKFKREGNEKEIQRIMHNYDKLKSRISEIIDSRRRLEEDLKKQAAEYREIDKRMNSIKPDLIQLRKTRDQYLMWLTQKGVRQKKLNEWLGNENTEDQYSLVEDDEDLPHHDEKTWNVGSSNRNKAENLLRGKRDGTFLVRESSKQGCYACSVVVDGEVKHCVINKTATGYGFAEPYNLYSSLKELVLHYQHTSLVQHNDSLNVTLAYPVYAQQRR
inactive: [1] 0.002 | [2] 0.374 | [3] -0.015 | [4] 0.033 | [6] 0.171 | [7] 0.039 | [8] -0.02 | [9] 0.007 | [10] -0.011 | [11] -0.041 | [12] -0.072 | [13] -0.024 | [14] 0.058 | [15] 0.004 | [16] -0.027 | [17] 0.039 | [18] 0.042 | [19] 0.021 | [20] 0.249
active: [5] 0.534

PFAS (UniProt O15067)
Chain of UniProt O15067 (O15067 whole entry, looked up): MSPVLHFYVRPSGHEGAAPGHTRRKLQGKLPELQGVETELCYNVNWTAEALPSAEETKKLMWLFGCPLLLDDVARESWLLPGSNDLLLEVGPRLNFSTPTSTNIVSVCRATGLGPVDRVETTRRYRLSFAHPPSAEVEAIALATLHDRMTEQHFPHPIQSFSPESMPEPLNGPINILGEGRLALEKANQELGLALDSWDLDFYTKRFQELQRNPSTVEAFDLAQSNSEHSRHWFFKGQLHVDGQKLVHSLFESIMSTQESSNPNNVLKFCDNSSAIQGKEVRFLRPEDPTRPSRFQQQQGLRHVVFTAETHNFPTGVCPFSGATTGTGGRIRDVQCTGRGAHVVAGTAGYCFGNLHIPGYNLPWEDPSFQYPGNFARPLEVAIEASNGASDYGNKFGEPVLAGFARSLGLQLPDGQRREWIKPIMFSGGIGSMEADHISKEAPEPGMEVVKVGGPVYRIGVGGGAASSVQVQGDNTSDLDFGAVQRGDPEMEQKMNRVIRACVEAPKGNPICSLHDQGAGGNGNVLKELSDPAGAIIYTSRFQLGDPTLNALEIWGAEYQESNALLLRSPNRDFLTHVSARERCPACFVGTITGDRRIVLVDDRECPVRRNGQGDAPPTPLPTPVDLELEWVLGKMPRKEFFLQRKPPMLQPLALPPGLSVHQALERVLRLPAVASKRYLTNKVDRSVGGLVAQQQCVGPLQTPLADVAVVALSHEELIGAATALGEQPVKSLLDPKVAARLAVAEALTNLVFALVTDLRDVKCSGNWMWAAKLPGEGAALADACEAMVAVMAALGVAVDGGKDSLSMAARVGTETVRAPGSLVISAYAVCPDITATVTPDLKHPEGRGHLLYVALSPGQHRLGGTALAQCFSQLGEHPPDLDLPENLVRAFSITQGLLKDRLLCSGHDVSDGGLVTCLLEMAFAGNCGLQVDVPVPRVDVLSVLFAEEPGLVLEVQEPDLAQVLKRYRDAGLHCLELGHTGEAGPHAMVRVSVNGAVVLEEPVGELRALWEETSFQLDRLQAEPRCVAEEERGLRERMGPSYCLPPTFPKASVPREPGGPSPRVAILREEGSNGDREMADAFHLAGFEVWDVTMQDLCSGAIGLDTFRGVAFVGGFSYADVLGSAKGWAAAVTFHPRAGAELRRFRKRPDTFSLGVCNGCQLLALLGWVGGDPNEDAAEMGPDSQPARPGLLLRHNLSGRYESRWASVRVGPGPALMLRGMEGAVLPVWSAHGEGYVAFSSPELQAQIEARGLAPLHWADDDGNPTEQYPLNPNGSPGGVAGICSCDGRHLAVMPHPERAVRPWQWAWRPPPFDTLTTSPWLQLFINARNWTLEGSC
inactive: [1] -0.01 | [2] -0.011 | [3] -0.067 | [4] -0.011 | [5] -0.009 | [6] 0.002 | [7] -0.008 | [8] 0.035 | [9] -0.028 | [10] 0.019 | [11] 0.015 | [12] -0.023 | [13] -0.031 | [14] -0.017 | [15] 0.008 | [16] -0.037 | [17] 0.01 | [18] 0.01 | [19] 0.005 | [20] -0.009

PPP4R2 (UniProt Q9NY27)
Chain of UniProt Q9NY27 (Q9NY27 whole entry, looked up): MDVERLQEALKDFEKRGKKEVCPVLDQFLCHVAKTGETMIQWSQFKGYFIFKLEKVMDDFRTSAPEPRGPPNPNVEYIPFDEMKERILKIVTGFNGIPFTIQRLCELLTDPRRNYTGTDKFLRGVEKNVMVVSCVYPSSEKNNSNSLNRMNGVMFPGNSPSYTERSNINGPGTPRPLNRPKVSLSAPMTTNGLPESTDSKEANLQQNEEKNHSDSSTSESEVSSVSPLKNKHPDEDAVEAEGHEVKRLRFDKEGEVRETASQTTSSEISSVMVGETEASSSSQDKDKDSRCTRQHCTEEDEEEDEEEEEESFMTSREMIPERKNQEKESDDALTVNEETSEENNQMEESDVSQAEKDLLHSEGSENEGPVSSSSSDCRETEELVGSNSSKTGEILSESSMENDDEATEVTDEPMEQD
inactive: [1] 0.057 | [2] -0.003 | [3] 0.023 | [4] 0.159 | [5] 0.003 | [6] -0.011 | [7] -0.007 | [8] -0.022 | [9] 0.021 | [10] -0.048 | [11] 0.012 | [12] 0.018 | [13] 0.029 | [14] 0.005 | [15] -0.028 | [16] -0.009 | [17] -0.042 | [18] -0.011 | [19] 0.009 | [20] -0.01

PRG4 (UniProt Q92954)
active: [4] -1.36
inactive: [1] -0.097 | [2] -0.408 | [3] -0.118 | [5] 0.042 | [6] 0.051 | [8] 0.201 | [9] -0.238 | [10] 0.278 | [11] -0.092 | [12] 0.196 | [13] -0.028 | [14] 0.196 | [15] 0.024 | [16] -0.285 | [17] 0.17 | [18] 0.057 | [19] -0.09

PRADC1 (UniProt Q9BSG0)
Chain of UniProt Q9BSG0 (Q9BSG0 whole entry, looked up): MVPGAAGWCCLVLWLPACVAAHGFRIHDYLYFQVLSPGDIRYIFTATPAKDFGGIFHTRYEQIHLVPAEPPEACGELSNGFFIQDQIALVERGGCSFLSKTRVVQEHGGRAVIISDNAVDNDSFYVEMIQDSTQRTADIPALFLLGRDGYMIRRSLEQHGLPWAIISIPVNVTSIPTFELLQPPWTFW
inactive: [1] -0.088 | [2] 0.091 | [3] 0.075 | [4] 0.166 | [5] -0.069 | [6] -0.002 | [8] -0.041 | [9] -0.149 | [10] -0.087 | [11] 0.1 | [12] -0.1 | [13] 0.019 | [14] -0.047 | [15] 0.053 | [16] -0.007 | [17] 0.296 | [18] -0.031 | [19] -0.016 | [20] 0.013
